# Source: PubChem BioAssay
# A number with no mark means an inactive call. The source made the active and inactive calls.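 The calls were made as follows: active = z-score of at least 1.8 in each of two replicates, scored against plate mean and spread of sample wells; inactive = the rest.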
# Assay: galactose survival enhancers in mitochondrial complex I cybrids – cell-based, galactose medium, ATP luminescence, primary screen (AID 1645843);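 also: positive z means more ATP and so rescue of galactose-driven cybrid death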
# Conditions: complex I mutant cybrid cells, 72 h, active compounds read high
row,Structure (SMILES),z-score
1,CCn1cc(CN(C(=O)c2cnc3ccccn3c2=O)C(C)C)cn1,0.18
2,COc1cccc2ccc(-c3ccccc3)nc12,-0.375
3,c1ccc(Cn2ccnc2CNc2ncnc3nc[nH]c23)cc1,-0.435
4,CC(Oc1ccc2c(c1)OCO2)C(=O)N(Cc1nccn1C)C(C)C (stereo not given),-0.22
5,NC1CCN(C2CCN(c3cccc(-c4ccccc4)c3)CC2)CC1,-1.03
6,Cc1cc(C(F)(F)F)nc(CNC(=O)c2ccc3nccnc3c2)n1,-0.69
7,CC1CCc2c(sc3ncn(Cc4noc(C(C)C)n4)c(=O)c23)C1 (stereo not given),-0.525
8,CCCC(C)N(CC)C(=O)c1ccc(C#CC(C)(C)O)o1 (stereo not given),-0.525
9,COc1ccccc1OC(C)c1nc(Cc2cccc(C(F)(F)F)c2)no1 (stereo not given),0.51
10,NC(=O)NCc1cn(CC2CCN(C(=O)C3CCCCCC3)CC2)nn1,-0.565
11,OCCCCCNc1nccc(-c2cnn(-c3ccc(F)cc3)c2)n1,-0.895
12,CCC1(CC)CC1C(=O)N1CCC(n2cc(C3(O)CCCC3)nn2)CC1 (stereo not given),-0.565
13,Cc1cn(CC(=O)Nc2cnn(C)n2)nc1-c1cccs1,0.735
14,CCC(CC)C(=O)N1CCC(n2cc(C(C)(C)O)nn2)CC1,0.875
15,COc1cc(C)c(CNC(C)CCCC(C)(C)O)c(C)c1C (stereo not given),-0.435
16,c1ccc(C(CCn2ccnc2)NC2CCCCCC2)cc1 (stereo not given),-0.47
17,O=c1c2c3c(sc2ncn1CCF)CCCCC3,-0.535
18,Cc1cc(CN2CCOC(CN)C2)ccc1OC1(C(=O)O)CCSCC1 (stereo not given),-0.415
19,CN(CC1COc2ccccc2O1)C(=O)Nc1nncs1 (stereo not given),-0.295
20,Cc1ccn(CCN2CCC(Oc3cccc(Cl)c3)CC2)n1,0.135

row,Structure (SMILES),z-score
1,COC(=O)c1ccccc1C(=O)N1CCNC(=O)C1Cc1ccccc1 (stereo not given),-0.485
2,O=C1NCCN(C(=O)c2cccc(-c3ccccc3)c2)C1Cc1ccccc1 (stereo not given),2.37 (active)
3,Cc1ccc2nc(-c3cnc(CCC(C)C)nc3)c(C)c(C(=O)N(C)C)c2c1,-0.51
4,CCCCc1cn(C2CCN(C3Cc4ccccc4C3)CC2)nn1,-0.33
5,O=C(CC1CCCCCC1)N1CCC(Cn2cc(C3CC3)nn2)CC1,-0.55
6,CCC1(CC)CC1C(=O)N1CCC(n2cc(C3CC3)nn2)CC1 (stereo not given),-0.51
7,O=C1CN(c2ncnc3nc[nH]c23)CCN1C1CCCCC1,1.14
8,CC(C)Cc1cn(C2CCN(C(=O)C3CCCCCC3)CC2)nn1,-0.435
9,CCn1cnc(NC(=O)NC2CCN(Cc3ccncc3)CC2)n1,3.54 (active)
10,CC(C)C1=NOC(c2nc(C(C)c3ccccc3)no2)C1 (stereo not given),-0.83
11,CCC1(CC)CC1C(=O)N1CCCCC1CCn1ccnc1C (stereo not given),-0.475
12,Cc1cc(C(=O)N2CCCC(C)C2)c2ccc(C)c(C)c2n1 (stereo not given),-0.505
13,Cc1cc(N2CCCC(Cn3cc(CN)nn3)C2)nc(-c2ccccc2O)n1 (stereo not given),-0.9
14,CC1(C(=O)N2CCC(n3cc(C(C)(C)C)nn3)CC2)CCCO1 (stereo not given),-0.79
15,COc1ccccc1N1CCN(C(=O)Nc2n[nH]c(Cc3ccccc3)n2)CC1,-0.935
16,CCN(CC)C(=O)c1cc(-c2cnc(C(C)C)nc2)nc2c(C)cccc12,-1.09
17,CCCC(C)c1nc2c(cnn2CC(C)C)[nH]1 (stereo not given),1.06
18,CCCC(C)c1nc2c(cnn2C(C)C(C)C)[nH]1 (stereo not given),-1.01
19,O=C(C1CCCCCC1)N1CCC(n2cc(-c3ccsc3)nn2)CC1,-0.215
20,Cc1nn(C)c(C)c1-c1ccnc(N2CCC(c3ccccc3Cl)C2)n1 (stereo not given),-1.27
